GDH-TPI inh = inhibits GDH-TPI coupling enzymes, artifact for Mtb FBA screen; AID 588335; inhibition, % at 4.8 µM; hit rate 1.2% among 360,000; GDH-TPI coupled enzyme counterscreen, NADH absorbance; in the data active = inhibition above about 30%;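 also: 0% = DMSO wells and 100% = wells lacking the enzyme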
BJeLR lethal = kills HRASV12-expressing BJeLR cells. BJeLR (HRASV12) viability, CellTiter-Glo ATP luminescence, 48 h. inhibition, % (test concentration not listed). hit rate 0.17% among 300,000; in the data active = inhibition above about 50%
PrPC surface inh = cell surface PrPC inhibition, primary TR-FRET screen; AID 720596; inhibition, % at 13.8 µM; TR-FRET read-out; hit rate 0.43% among 370,000; P04156; in the data active = inhibition above about 24%; also: 0% = median of the test wells and 100% = reference compound wells
Mtb FBA inh = Mtb fructose-bisphosphate aldolase inhibition; AID 588726; purified M. tuberculosis FBA, fluorescence read-out; hit rate 2.3% among 360,000; inhibition, % at 1 µM; P9WQA3; in the data active = inhibition above about 27%;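 also: 0% = vehicle and 100% = reference inhibitor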
Target sequence (P9WQA3 whole entry, looked up): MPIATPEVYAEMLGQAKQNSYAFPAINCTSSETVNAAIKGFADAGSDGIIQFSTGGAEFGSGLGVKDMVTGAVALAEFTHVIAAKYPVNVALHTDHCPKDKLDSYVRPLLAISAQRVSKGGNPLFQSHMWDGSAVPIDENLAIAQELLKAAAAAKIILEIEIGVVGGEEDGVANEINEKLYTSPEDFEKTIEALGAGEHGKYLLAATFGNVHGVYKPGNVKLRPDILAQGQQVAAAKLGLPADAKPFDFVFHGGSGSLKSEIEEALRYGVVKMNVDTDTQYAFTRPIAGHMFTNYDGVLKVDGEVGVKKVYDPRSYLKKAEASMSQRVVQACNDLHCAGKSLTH
RecA intein inh = inhibitors of M. tuberculosis RecA intein splicing | hit rate 0.75% among 290,000 | AID 2221 | inhibition, % (test concentration not listed) | cell-free RecA intein splicing, fluorescence | P9WHJ3; in the data active = inhibition above about 30%;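 also: 0% = vehicle wells and 100% = reference inhibitor control wells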
* = called active by the depositor; . = no result given; + = active, no number. In the library only some 4.2% were active in any assay of this set; here they are far more common.

SMILES | GDH-TPI inh | BJeLR lethal | PrPC surface inh | Mtb FBA inh | RecA intein inh
CCc1nc2ccc(C(=O)NCCCN3CCN(c4ccc(F)cc4)CC3)cc2nc1CC | 0.9 | 2.5 | -3.5 | 4.1 | -2.3
Cc1nc2ccccc2c2c1C(=O)NC2=O | . | -0.4 | . | . | 59.7*
CC(c1ccccc1)N1CC[C@H]2C=CC[C@@H](C(=O)Nc3ccc(F)c(F)c3)[C@H]2C1=O (some centres undefined) | . | . | 5.7 | . | .
Cc1cc2cc(CNC(=O)CCC(=O)O)ccc2n1C | 8.7 | -8.7 | -1.6 | -3.5 | 6.8
Cn1cc(CCC(=O)N2CCCC(C(=O)c3cccc4ccccc34)C2)cn1 (centres undefined) | -3.7 | . | -0.1 | 7.5 | -0.1
Cc1ccc(C)c(N(CC(=O)NCc2ccc3c(c2)OCO3)C(=O)CCC(=O)Nc2ccccn2)c1 | -2.5 | -10.1 | -4.9 | 10.3 | 6.8
CCCCn1nc2cc(C(=O)NCc3cc(C(F)(F)F)cc(C(F)(F)F)c3)ccc2c1OC | -2.6 | 3.0 | 3.3 | 10.4 | 0.4
CC(C)CNC(=O)OCc1cn(Cc2cccc(F)c2F)nn1 | . | . | -0.1 | . | .
CN1C(=O)c2cc(NC(=O)Nc3ccccc3)ccc2OC[C@H]2O[C@@H](CC(=O)NC3CCC3)CC[C@@H]21 | . | . | -6.2 | . | .
COc1ccccc1Oc1coc2cc(OCC(N)=O)ccc2c1=O | 2.9 | -6.5 | 4.2 | 1.2 | 1.2
O=C(C=Cc1ccc(OCc2ccccc2)cc1)c1c(F)cccc1F | . | . | 7.3 | . | .
N#C/C(=C\Nc1ccc2c(c1)OCCO2)C(=O)NCc1ccco1 | 44.2* | 5.1 | 1.2 | -5.3 | -1.3
O=C(/C=C/c1ccccc1)c1c[nH]c2ccccc12 | 23.4 | -3.0 | -13.8 | -4.0 | .
OC[C@@H]1CN(Cc2ccc(F)cc2)C[C@H](n2cnc3c(NC4CC4)ncnc32)O1 | 9.7 | . | -2.7 | 0.9 | .
O=C(NCCc1nc2ccccc2n1C/C=C/c1ccccc1)C1CCCCC1 | . | . | 3.8 | . | .
O=C1CCC[C@H]2CC3(CC[C@]24CCCN14)OCCO3 | . | . | 0.1 | . | .
CCN(C(=O)c1cc2c(=O)n3ccccc3nc2n1C)C1CCCCC1 | 0.5 | 6.3 | -17.1 | + | -206.3
O=C(NC1CCCCC1)N(Cc1cc2cc3c(cc2[nH]c1=O)OCCO3)CC1CCCO1 (centres undefined) | 36.1* | 6.2 | 4.6 | 22.7 | -1.7
O=Cc1ccc2ccc3cccnc3c2n1 | -9.9 | 0.9 | 5.6 | 0.3 | -6.1
Cc1nc(-c2ccccc2)sc1-c1n[nH]c(=S)n1C | 13.9 | -19.2 | -10.0 | -0.1 | 1.2
NC1=NC(=O)/C(=C/c2cccs2)S1 | 31.8* | 3.7 | -17.8 | -2.4 | .
CCOC(=O)N1CCN(C(=O)C[C@H]2C[C@@]3(C(=O)OC)C(=C[C@H](COCc4ccccc4)O[C@@H]3C)N(Cc3ccccc3)C2=O)CC1 | . | . | -10.1 | . | .
CN1CCc2c(sc3c2C(=O)NC(/C=C/c2ccco2)N3)C1 (centres undefined) | 36.7* | -1.2 | -2.8 | -0.2 | -2.6
Cn1c(=O)[nH]c(=O)c2c1nc(N1CCCCC1)n2CCSc1nc2ccccc2o1 | -4.0 | 12.6 | 10.4 | -1.0 | -9.6
CSc1c2c([nH]c(=O)c1C#N)-c1ccccc1CC2 | . | . | -3.6 | 174.9* | .
SMILES | GDH-TPI inh | BJeLR lethal | PrPC surface inh | Mtb FBA inh | RecA intein inh
Cc1ccc(S(=O)(=O)NC(=O)c2ccc(-c3ccc(C)c4ccccc34)o2)cc1 | 29.3 | -2.6 | 0.0 | 130.5* | 20.0
COC(=O)c1cn(C)c2ccc(S(=O)(=O)N3CCCCC3)cc2c1=O | 40.5* | 4.0 | 5.6 | 5.3 | 0.4
Nc1nc(NCCCN2CCOCC2)nc(NCc2ccccc2)c1[N+](=O)[O-] | 49.7* | 8.5 | -11.1 | -1.9 | -5.4
Nn1c(SCC(=O)Nc2cccc3ccccc23)nnc1-c1cc(-c2ccc(Cl)cc2)n[nH]1 | . | . | -0.3 | . | .
CCOCCOC(=O)c1[nH]c2c(c1C)C(=O)CC(c1ccccc1)C2 (centres undefined) | -2.6 | 52.9* | 20.8 | -1.5 | 1.7
CCOc1ccccc1N(C)C(=O)c1cc2c(=O)n(CC)c3ccccc3c2s1 | 41.6* | -5.1 | 13.2 | 4.0 | 8.6
COCCn1c(SCC(=O)N2CCCC2)nnc1-c1ccoc1C | -8.1 | -1.9 | -1.7 | 129.7* | 0.0
CCC(C)n1c(O)c(C=NCCc2ccccc2)c(=O)[nH]c1=S (centres undefined) | 55.1* | -6.5 | 1.8 | -0.2 | 4.7
COc1ccc(/C=N\NC(=O)c2cc3c(ccc4ccccc43)o2)cc1O | 39.2* | . | -3.0 | 8.7 | -5.2
COc1ccccc1/C=C/c1ccc2cccc(O)c2n1 | 10.2 | 10.3 | -12.4 | 1.6 | 1.6
COc1ccc(C#CCN(C)/C(N)=N/C(=O)OCc2ccccc2)cc1 | . | . | 0.6 | . | .
COc1cc(/C=N/NC(=O)c2cc3c(ccc4ccccc43)o2)cc(OC)c1O | 49.0* | 0.8 | -5.2 | 5.2 | -7.1
O=C(Nc1ccc(F)c(Cl)c1)c1cc(C2CCCN(S(=O)(=O)c3ccccc3)C2)on1 (centres undefined) | 0.9 | . | 15.9 | -1.7 | .
CN[C@H]1C[C@H]2c3[nH]c4cccc(-c5ccccc5)c4c3CCN2C[C@H]1[C@H](C)O | . | . | 1.2 | . | .
CCNC(=S)Nc1ccc2c(c1)c(=O)n(C)n2-c1cc(C)cc(C)c1 | 12.8 | . | -4.6 | 8.5 | .
COc1ccc(C(=O)NCCCN2CCOCC2)cc1OC | 0.0 | 0.7 | -4.6 | 4.8 | .
CCOC(=O)[C@@]12CCCC3=C1N(CCC3)C(=O)[C@H]2CC(=O)NCc1ccc(OC)c(OC)c1 | . | . | 5.0 | . | .
CC(=O)NC(CC(=O)NCCN1C(=O)S/C(=C\c2ccccc2)C1=O)c1ccccc1 (centres undefined) | 47.5* | 10.1 | -7.0 | 1.3 | .
C/C(=N\Nc1nccnc1Cl)c1ccc(Cl)c(Cl)c1 | 41.4* | -2.4 | 2.6 | -1.8 | -1.4
CN1CC[C@@H]2CN(S(=O)(=O)c3ccccc3)[C@H](c3ccccc3Br)C[C@@H]21 | . | . | 0.5 | . | .
COc1ccc2[nH]c3c(NCCCN4CCCC4=O)ncnc3c2c1 | 18.2 | 1.6 | 1.9 | 152.0* | 2.2
O=C(Cn1c2ccccc2c(=O)c2ccccc21)Nc1ccccc1F | 0.0 | 7.0 | 9.8 | 150.2* | -105.3
CCOc1cc(/C=C2\CN(C)C/C(=C\c3ccc(O)c(OCC)c3)C2=O)ccc1O | 20.7 | 61.0* | -17.6 | -7.3 | -4.5
C=CCCC(=O)N[C@H]1CC[C@@]23CCCN2C(=O)CCC[C@H]3[C@H]1C | . | . | -1.4 | . | .
CCN1CCN(Cc2c(O)ccc3c(C)cc(=O)oc23)CC1 | 16.7 | -11.0 | -7.9 | + | -29.1
SMILES | GDH-TPI inh | BJeLR lethal | PrPC surface inh | Mtb FBA inh | RecA intein inh
COc1cc(C(=O)N/N=C/c2sc(=O)n(-c3ccccc3)c2Cl)cc(OC)c1OC | 45.6* | -18.2 | -5.0 | -3.9 | -1.0
CCCN1C(=O)c2ccccc2NC1c1ccc(O)c(OCC)c1 (centres undefined) | 6.0 | -21.9 | 3.2 | 44.6* | -2.3
COC(=O)C1=C(C)N(Cc2ccccc2C(F)(F)F)C(=NCc2ccccc2C(F)(F)F)NC1c1ccc(F)cc1 (centres undefined) | . | . | 11.8 | . | .
CCOC(=O)c1ccc(Nc2c(OCC)c(=O)c2=O)cc1 | 35.2* | -8.9 | 2.9 | -2.6 | 0.1
CC(C)C(=O)Nc1nc2cc3c(cc2s1)OCO3 | 8.6 | 0.7 | 2.2 | -3.4 | 0.1
COCCn1c(=N)c(C(=O)NCCc2ccc(OC)cc2)cc2c(=O)n3cccc(C)c3nc21 | 7.8 | 2.0 | -34.6 | 4.7 | -1.6
CN(CC#CC1=CCCCC1)/C(N)=N/C(=O)OCc1ccccc1 | . | . | 3.8 | . | .

Screens (PubChem)
